Source: PubChem
SMN2 splice up – SMN2 splice variant enhancement | HEK293 SMN2-luciferase splicing reporter, luminescence, 30-36 h | Potency, µM (highest dose often 46.1 µM), without a hit: top-dose activity change, positive = activation, usual class: activators | 2.8% of 210,000 active; note: % of control where 0% means no effect; nearly all actives have a fitted effect of over 55% in size
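HEK293 cells carry an SMN2 minigene-luciferase reporter in which exon 7 inclusion puts luciferase in frame. Cells were seeded at 2000 cells/well, attached for 10-12 hours, then exposed to compounds for 30-36 hours at 37C before ONE-Glo luminescence.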
ELG1 genotoxic – inducers of genotoxicity in HEK293T ELG1-luciferase cells | 1.3% of 330,000 active | AID 504466 | HEK293T ELG1-luciferase reporter, luminescence, 16 h | Potency, µM (highest dose often 46 µM), for the others: at the top dose activity change, positive = activation, actives largely listed as activators; note: % of control where 0% means no effect; nearly all actives have a fitted effect of over 60% in size
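Step 1: seed 2,000 HEK293T ELG1-luciferase cells per well. Step 2: add compound or DMSO, incubate 16 hr at 37 °C. Step 3: ONE-Glo, 30 min at room temperature, read luminescence.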
FLuc modulator – inhibits or activates purified firefly luciferase, miR-21 counter-screen. P08659. purified FLuc, Km substrates, luminescence inhibition. AID 588342. 6.9% of 360,000 active. Potency, µM (top dose mostly 57.5 µM), without a hit: at the highest dose activity change, negative = inhibition, hits mostly inhibitors;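 note: plate controls were vehicle for no effect and reference inhibitor for full effect; nearly all actives have a fitted effect of over 55% in size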
Target sequence (P08659 whole entry, looked up): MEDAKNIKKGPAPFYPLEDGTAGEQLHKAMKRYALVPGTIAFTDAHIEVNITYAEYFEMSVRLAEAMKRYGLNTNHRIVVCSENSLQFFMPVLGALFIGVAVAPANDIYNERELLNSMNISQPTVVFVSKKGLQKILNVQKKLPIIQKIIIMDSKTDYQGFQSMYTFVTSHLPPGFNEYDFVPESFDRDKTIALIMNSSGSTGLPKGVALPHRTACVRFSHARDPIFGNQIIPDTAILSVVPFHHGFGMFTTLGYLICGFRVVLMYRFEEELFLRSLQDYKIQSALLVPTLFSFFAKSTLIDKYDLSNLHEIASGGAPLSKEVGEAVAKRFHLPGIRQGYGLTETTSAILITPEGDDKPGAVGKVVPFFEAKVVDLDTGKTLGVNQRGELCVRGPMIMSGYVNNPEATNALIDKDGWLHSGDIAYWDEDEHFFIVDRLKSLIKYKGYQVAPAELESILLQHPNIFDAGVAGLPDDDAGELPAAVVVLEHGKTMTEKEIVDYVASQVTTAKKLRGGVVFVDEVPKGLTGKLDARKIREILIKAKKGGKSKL
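Purified P. pyralis luciferase (10nM final) with 10uM D-luciferin and 10uM ATP (Km levels) in 50mM Tris acetate pH 7.5, 10mM Mg acetate, 0.01% Tween-20, 0.05% BSA; qHTS 6-point titration, ~60 µM downward; luminescence read.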
Rab9 prom act – Rab9 promoter activation; Huh7 Rab9 promoter-luciferase reporter, luminescence, 24 h; Potency, µM (doses to about 9.22 µM), inactives show top-dose activation, negative = inhibition, hits mostly activators; 2.8% of 320,000 active; note: % of control where 0% means no effect; nearly all actives have a fitted effect of over 60% in size
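Steps: seed 1500 Huh7 Rab9-luc cells per well, rest 2 h at 37 °C; add compound in DMSO; incubate 24 h; add luciferase reagent, 10 min ambient; read luminescence.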
NPC1 promoter act – NPC1 promoter activation | Huh7 NPC1 promoter luciferase reporter, 24 h | Potency, µM (titrated, usually from 9.22 µM), for inactives: at the top dose activation, most hits filed as activators | 2.4% of 320,000 active; note: % of control where 0% means no effect; nearly all actives have a fitted effect of over 60% in size
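NPC1 promoter–luciferase Huh7 cells; 24 h compound; luminescence.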
ELG1 DNA repair – ELG1-dependent DNA repair inhibition; Potency, µM (titrated, usually from 46.1 µM), for inactives: at the highest dose activity change, negative = inhibition, most hits filed as inhibitors; HEK293T ELG1-luciferase reporter, luminescence, 16 h; DNA damage induced by 5-fluorouridine; 2.3% of 330,000 active; note: % is set by controls: 0 for no effect and ±100 for the full control effect; nearly all actives have a fitted effect of over 55% in size
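DMSO vehicle served as the neutral condition. Each well held 2,000 cells given 5-fluorouridine plus compound; after 16 hr at 37 °C/5% CO2, ONE-Glo was added and luciferase measured 30 min later.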
* hit, by the source's call; u = inconclusive; x = no result given; [ ] = another dose, or the depositor's remark. Rows were chosen to be rich in hits. Some 9.2% of all compounds tested hit in one or more screens of this group. Calls come from the whole dose curve; as a rule, active = well fitted curve in the direction sought with a large enough effect; inconclusive = small, poorly fitted or top-dose-only effect, or another doubt; inactive = no such curve, though single readings can be large; an effect the other way counts as inactive or inconclusive. Potency is the fitted concentration of half-maximal effect.

SMILES | SMN2 splice up | ELG1 genotoxic | FLuc modulator | Rab9 prom act | NPC1 promoter act | ELG1 DNA repair
NC(=O)c1ccccc1NC(=O)COc1ccc2c(c1)OCO2 | x | u | 4.8µM* | 3.5µM* | 2.5µM* | u
COc1ccc(N(C)S(=O)(=O)c2cccc(C(=O)Nc3nc(C)cs3)c2)cc1 | x | -2% | -1% | -4% | -5% | u
O=C(Nc1ccc2c(c1)OCCO2)c1ccccn1 | 1.3µM* | 1µM* | 0.85µM* | 0.32µM* | 0.79µM* | u
COc1ccc(-n2nc(C(=O)NCC(=O)NCCc3ccc(OC)c(OC)c3)c3ccccc3c2=O)cc1 | x | -13% | -1% | 2% | -8% | 16µM*
CCOc1ncccc1C(=O)OCC(=O)c1ccccc1Br | 17% | 4% | 13µM* | 0% | 1% | -9%
CCN1C(=O)/C(=C/N2CCc3ccccc3C2)SC1=S | x | 10% | 24µM* | u | u | u
CCOc1ccc(-c2nnc(SCc3nnc(-c4ccccc4)o3)n2-c2ccccc2F)cc1 | -20% | 3% | 27µM* | 12% | 11% | u
Cc1cc(/C=C(\C#N)C(=O)Nc2ccccc2F)c(C)[nH]1 | x | u | 2.1µM* | 0.56µM* | 1.1µM* | u
COc1cc(C2SC(C)C(=O)N2CCc2ccccc2)cc(OC)c1OC (stereo not given) | 3% | 1% | -7% | 1% | -7% | -30%
Cc1ccc(NC(=O)c2ncn(CC(=O)N3CCN(c4ccccn4)CC3)n2)cc1C | x | -2% | x | x | x | 13%
CC(=O)Nc1cccc(Oc2ncnc3scc(-c4ccc(C)cc4)c23)c1 | -25% | -4% | 3% | -8% | -1% | u
COc1cccc(C(=O)Nc2ccc(N(C)C)cc2)c1OC | 11µM* | u | 5.4µM* | 1.4µM* | 2.8µM* | u
Cc1ccccc1OCC(=O)Nc1ccc(OCc2cc(=O)n3ccccc3n2)cc1 | x | x | -3% | x | x | x
CC(C)c1ccc(CN(C)C(=O)c2ccc(S(=O)(=O)NCc3ccco3)cc2)cc1 | x | 1% | x | -5% | -4% | 3%
O=C(O)CCCNc1ccc(S(=O)(=O)N2CCCCC2)cc1 | x | 2% | -3% | -14% | -3% | 16%
CN(Cc1ccccc1)C1=CC(=[N+]2CCCC2)CC(C)(C)C1 | x | -11% | 3% | -41% | -35% | 0.26µM*
CCOC(=O)c1ccc(NC(=O)c2sc3nc4n(c(=O)c3c2C)CCC4)cc1 | x | 1%[9.26 µM] | -2% | -1% | 0% | 23µM*
FC(F)(F)c1ccccc1NC(=S)N1CCc2ccccc2C1 | -50% | -12% | 5% | -1% | -7% | 15µM*
CCN(C(=O)c1cc2c(=O)[nH]c3ccc(C)cc3c2s1)c1ccc(OC)cc1 | x | 3% | 0% | -6% | -5% | u
Cc1cc(NCc2ccccn2)ccc1Br | 2% | 13% | 15µM* | u | u | u
CCN(CC)c1ccc(/C=C/C(=O)c2cccnc2)cc1 | 3% | -6% | -1% | -1% | 0% | 23µM*
O=c1c2ccccc2sn1-c1ccccc1 | 6% | 17% | 7.6µM* | 25% | 10% | u
CN(C)S(=O)(=O)c1ccc(N2CCCC2)c(C(=O)NNC(=O)COc2ccccc2F)c1 | x | 2% | 4% | 8% | -3% | 14%
COc1ccc(Nc2c(-c3ccc(C)o3)nc3cc(C)ccn23)cc1 | -4% | x | 17µM* | x | x | x
CC(C)c1ccc(C(=O)NNC(=O)C2CC=CCC2C(=O)O)cc1 (stereo not given) | u | 11% | 17µM* | 29% | 23% | u
SMILES | SMN2 splice up | ELG1 genotoxic | FLuc modulator | Rab9 prom act | NPC1 promoter act | ELG1 DNA repair
CCCCCc1nnc(NC(=O)c2ccc3nc[nH]c3c2)s1 | x | -2% | -11% | 21% | 0% | 8%
Cc1nc(C)c(C(=O)O)s1 | x | 0% | 1% | -1% | -2% | -2%
Cc1ccc2nc(SCC(=O)c3ccc(O)cc3O)[nH]c2c1 | x | u | 8.5µM* | 3.2µM* | u | u
C/C(=N\NC(=O)COc1ccccc1-c1ccccc1)c1ccc(O)cc1O | x | -8% | 1% | -16% | -19% | 23µM*
Oc1ccc(N=Nc2c(O)ccc3ccccc23)cc1 | -21% | -1% | 27µM* | 11% | 16% | 20%
O=C(NCc1cccs1)O[C@H]1C[C@H]2CC[C@@H]1C2 | -13%[9.22 µM] | x | x | x | x | x
O=C(NCCc1ccccc1)c1ccc(CSc2nc3cccnc3n2Cc2ccc(F)cc2)cc1 | x | x | -11% | x | x | x
COC(=O)c1c(N)sc(C(=O)NCCc2ccccc2)c1C | x | 0.23µM* | 0.095µM* | u | u | u
CCOC(=O)N1N=C(c2ccccc2)CC1(O)C(C)(F)F (stereo not given) | 8% | 0% | 6% | -5% | -4% | 6%
COc1ccc(-c2cc3nc(-c4ccccc4)cc(N4CCC(O)CC4)n3n2)cc1 | x | -11% | 3% | 1% | -3% | 16µM*
N#CCCn1nc(-c2ccccc2)cc1Nc1ccccc1NC(=O)c1cccs1 | -12% | -10% | -4% | 1% | 11% | u
CCOc1cc([N+](=O)[O-])cc2c1C(=O)Nc1ccccc1O2 | -18% | 0% | -8% | -4% | -3% | 7.3µM*
CC(=O)c1cccc(NC(=S)NC(=O)c2ccccc2Cl)c1 | 17% | 4% | u | 11% | 16% | 24%
Cc1[nH]c2ccccc2c1N=Nc1c(C)n(C)n(-c2ccccc2)c1=O | -5% | -10% | -14% | -1% | -1% | 13µM*
CCOc1ccc2nc(NC(=O)c3cnc(C)cn3)sc2c1 | -27% | 0% | 6µM* | 18% | 24% | 2%
O=c1nc2sc3ccccc3n2c(=O)n1-c1ccc(Cl)c(Cl)c1 | 2% | x | -4% | x | x | x
COc1cccc(C(=O)C2CCCN(Cc3c(C)n(C)n(-c4ccccc4)c3=O)C2)c1 (stereo not given) | x | 2% | 0% | 5% | -3% | -3%
COc1ccc(NC(=O)Cn2c(SCc3ccc(F)cc3)nc3cccnc32)cc1OC | x | x | 2.7µM* | x | x | x
COc1cccc(Nc2nnc(SCc3nc4ccccc4s3)s2)c1 | -11% | 15% | 13µM* | u | u | u
Cc1cccc(N(CC(O)Cn2c3ccccc3c3ccccc32)S(=O)(=O)c2ccc(F)cc2)c1 (stereo not given) | -92% | x | -2% | x | x | x
CCOC(=O)CSc1nc2ccc(NC(=O)c3ccc(C)cc3)cc2s1 | x | x | 5.4µM* | x | x | x
CC(=O)Nc1cc(NC(C)=O)cc(-c2nc3ccccc3[nH]2)c1 | 16% | 3% | -17% | -3% | -8% | -11%
COc1cc(C)ccc1OCCCOc1ccccc1Cl | 13µM* | u | 6.7µM* | 3.5µM* | 2.8µM* | u
CCOc1ccc(-c2cc(CCCC(=O)NCc3ccco3)no2)cc1 | 10% | 10% | 3.4µM* | -6% | 6% | u
Cc1ccc2[nH]c(C(=O)N/N=C/c3ccccc3O)c(C)c2c1 | x | u | -19% | -34% | -10% | 2.3µM*
